Targets with a hit are over-represented here; the source holds about 7,900 in all. About 0.6% of all pairs of compound and target were hits.
Key:
Assay in all cases: log2 fold change, soluble protein after heating vs DMSO (PISA); higher = thermal stabilisation; K562 cells, 10 uM, 30 min; active = over 0.2 and 3.5 SD of the protein, either way, in both replicates (recomputed)
[1] = compound: NC(=O)Nc1cc(-c2cccc(F)c2)sc1C(=O)N[C@H]1CCCNC1
Outline: (§1)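 Quantification of soluble protein used TMTpro 16plex LC-MS/MS, with channel sums equalised. Samples were the supernatant after 21,000xg for 90 min of pooled aliquots from K562 cells (2×10^6 cells/mL) treated with 10 μM compound for 30 min, heated for 3 min over 48°C-58°C, and extracted in PBS with 0.5% NP-40 at 4°C. Values, from duplicates, describe thermal stability against control samples on a log2 fold-change scale.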

[2] = compound: NC(=O)c1cnc(N[C@@H]2CCCC[C@@H]2N)nc1Nc1cccc(-n2nccn2)c1
Outline: as §1

[3] = compound: NCC(=O)Nc1ccc(-n2nc(C(F)(F)F)cc2-c2ccc3c(ccc4ccccc43)c2)cc1
Outline: as §1

entinostat = compound: Nc1ccccc1NC(=O)c1ccc(CNC(=O)OCc2cccnc2)cc1 [entinostat]
Outline: as §1

vorinostat = compound: O=C(CCCCCCC(=O)Nc1ccccc1)NO [vorinostat]
Outline: as §1

[4] = compound: O=C1NC(=O)C(c2cnc3ccccn23)=C1c1cn2c3c(cc(F)cc13)CN(C(=O)N1CCCCC1)CC2
Outline: as §1

[5] = compound: NC1(c2ccc(-c3nc4ccn5c(=O)[nH]nc5c4cc3-c3ccccc3)cc2)CCC1
Outline: as §1

citarinostat = compound: O=C(CCCCCCNC(=O)c1cnc(N(c2ccccc2)c2ccccc2Cl)nc1)NO [citarinostat]
Outline: as §1

silmitasertib = compound: O=C(O)c1ccc2c(c1)nc(Nc1cccc(Cl)c1)c1ccncc12 [silmitasertib]
Outline: as §1

[6] = compound: c1cc(OCCN2CCCCC2)cc(-c2n[nH]c3ccc(-c4nnc[nH]4)cc23)c1
Outline: as §1

entospletinib = compound: c1cn2cc(-c3ccc4cn[nH]c4c3)nc(Nc3ccc(N4CCOCC4)cc3)c2n1 [entospletinib]
Outline: as §1

Measured: log2 fold change

IGFBP3 isoform 2 (UniProt P17936)
Sequence of UniProt P17936 (P17936 whole entry, looked up): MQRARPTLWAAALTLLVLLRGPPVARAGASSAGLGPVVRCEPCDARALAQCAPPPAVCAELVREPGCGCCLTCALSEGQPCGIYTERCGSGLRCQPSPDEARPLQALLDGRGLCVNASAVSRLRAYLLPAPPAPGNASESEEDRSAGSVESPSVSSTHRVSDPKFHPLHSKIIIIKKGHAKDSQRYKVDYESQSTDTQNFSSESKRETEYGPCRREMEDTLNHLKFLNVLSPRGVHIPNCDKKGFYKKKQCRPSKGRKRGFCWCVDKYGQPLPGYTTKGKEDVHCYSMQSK
inactive: [1] 0.042 | [2] -0.142 | [3] -0.043 | entinostat -0.02 | vorinostat 0.167 | [4] -0.047

MFAP3 (UniProt P55082)
inactive: [1] 0.043 | [2] -0.04 | [3] -0.09 | entinostat -0.052 | [4] -0.243

ITM2C (UniProt Q9NQX7)
Sequence of UniProt Q9NQX7 (Q9NQX7 whole entry, looked up): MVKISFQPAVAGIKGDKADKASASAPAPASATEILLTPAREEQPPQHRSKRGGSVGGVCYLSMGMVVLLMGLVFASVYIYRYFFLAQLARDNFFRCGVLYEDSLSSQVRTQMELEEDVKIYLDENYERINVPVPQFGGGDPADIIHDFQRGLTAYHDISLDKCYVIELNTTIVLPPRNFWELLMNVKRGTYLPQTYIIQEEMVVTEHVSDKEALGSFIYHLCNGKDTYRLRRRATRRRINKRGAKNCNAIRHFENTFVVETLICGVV
inactive: [1] -0.309 | [2] -0.009 | [3] -0.133 | entinostat 0.164 | vorinostat -0.032 | [4] 0.029

IMMP1L (UniProt Q96LU5)
inactive: [1] -0.062 | [2] -0.055 | [5] -0.103 | [3] -0.037 | entinostat 0.005 | citarinostat 0.044 | silmitasertib -0.132 | [4] -0.088 | [6] 0.017 | entospletinib -0.172

LPGAT1 (UniProt Q92604)
inactive: [1] 0.038 | [2] 0.048 | [5] -0.102 | [3] 0.063 | entinostat -0.047 | citarinostat 0.157 | silmitasertib -0.015 | [4] -0.015 | [6] -0.108 | entospletinib -0.069

MAN2B2 (UniProt Q9Y2E5)
inactive: [1] 0.063 | [2] -0.099 | [5] -0.262 | [3] 0.089 | entinostat -0.018 | citarinostat 0.089 | silmitasertib -0.029 | [4] -0.058 | [6] -0.005 | entospletinib 0.004

LMBR1 isoform 3 (UniProt Q8WVP7)
inactive: [1] 0.047 | [2] -0.11 | [5] -0.104 | [3] -0.048 | entinostat 0.071 | vorinostat -0.016 | silmitasertib 0.014 | [4] -0.141

MASTL (UniProt Q96GX5)
inactive: [1] 0.123 | [2] -0.018 | [5] 0.144 | [3] -0.004 | entinostat 0.053 | citarinostat -0.018 | silmitasertib 0.123 | [4] 0.039 | [6] 0.002 | entospletinib -0.014

IPO9 (UniProt Q96P70)
inactive: [1] 0.059 | [2] -0.072 | [5] -0.07 | [3] 0.003 | entinostat 0.022 | vorinostat 0.041 | citarinostat 0.061 | silmitasertib 0.164 | [4] 0.048 | [6] -0.035 | entospletinib 0.037

MFSD11 (UniProt O43934)
Sequence of UniProt O43934 (O43934 whole entry, looked up): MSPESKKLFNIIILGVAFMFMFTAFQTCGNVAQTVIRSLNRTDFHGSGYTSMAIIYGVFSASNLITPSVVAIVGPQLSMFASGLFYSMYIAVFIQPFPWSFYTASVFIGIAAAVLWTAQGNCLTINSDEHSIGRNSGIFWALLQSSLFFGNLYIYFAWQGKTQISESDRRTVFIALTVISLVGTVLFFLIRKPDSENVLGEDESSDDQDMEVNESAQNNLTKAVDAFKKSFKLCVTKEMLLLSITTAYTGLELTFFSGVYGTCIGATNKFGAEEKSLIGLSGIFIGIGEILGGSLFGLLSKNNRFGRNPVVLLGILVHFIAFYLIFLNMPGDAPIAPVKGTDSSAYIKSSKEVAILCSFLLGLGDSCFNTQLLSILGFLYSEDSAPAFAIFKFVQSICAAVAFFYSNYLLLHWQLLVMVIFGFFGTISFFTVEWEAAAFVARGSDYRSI
inactive: [1] 0.035 | [2] 0.038 | [5] -0.202 | [3] 0.002 | entinostat -0.112 | vorinostat -0.028 | citarinostat -0.096 | silmitasertib 0.044 | [4] -0.04 | [6] 0.063 | entospletinib 0.109

MAP4 isoform 5 (UniProt P27816)
active: [4] 0.423
inactive: [1] 0.135 | [2] 0.087 | [5] 0.109 | entinostat 0.075 | citarinostat -0.121 | silmitasertib 0.012 | [6] 0.074 | entospletinib -0.07

METAP1D (UniProt Q6UB28)
Sequence of UniProt Q6UB28 (Q6UB28 whole entry, looked up): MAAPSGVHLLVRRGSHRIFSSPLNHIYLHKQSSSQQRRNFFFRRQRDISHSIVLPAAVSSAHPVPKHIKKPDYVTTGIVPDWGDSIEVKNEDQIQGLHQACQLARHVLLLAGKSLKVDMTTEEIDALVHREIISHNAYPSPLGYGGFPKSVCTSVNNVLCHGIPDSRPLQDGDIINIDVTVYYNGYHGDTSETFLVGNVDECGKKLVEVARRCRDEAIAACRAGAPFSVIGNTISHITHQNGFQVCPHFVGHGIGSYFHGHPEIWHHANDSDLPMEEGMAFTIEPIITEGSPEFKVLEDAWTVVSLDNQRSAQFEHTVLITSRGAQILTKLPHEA
inactive: [1] 0.061 | [2] 0.252 | [5] -0.033 | [3] 0.073 | entinostat -0.071 | citarinostat 0.098 | silmitasertib 0.064 | [4] -0.099 | [6] -0.04 | entospletinib 0.026

INTS5 (UniProt Q6P9B9)
inactive: [1] 0.015 | [2] -0.116 | [5] -0.079 | [3] -0.175 | entinostat 0.014 | silmitasertib -0.006 | [4] -0.076

MED7 (UniProt O43513)
inactive: [1] 0.034 | [2] 0.122 | [3] -0.041 | entinostat -0.16 | [4] -0.085

LUZP1 (UniProt Q86V48)
inactive: [1] 0.055 | [2] 0.089 | [5] 0.087 | [3] 0.058 | entinostat -0.081 | vorinostat -0.119 | silmitasertib 0.114 | [4] 0.084

MAGEA8 (UniProt P43361)
inactive: [2] -0.135 | [3] 0.034 | vorinostat -0.063 | citarinostat 0.012 | [6] -0.008 | entospletinib 0.125

ITPRID2 (UniProt P28290)
inactive: [3] -0.059 | citarinostat -0.029 | [4] -0.208 | [6] 0.211 | entospletinib -0.017

MAP4K2 (UniProt Q12851)
Sequence of UniProt Q12851 (Q12851 whole entry, looked up): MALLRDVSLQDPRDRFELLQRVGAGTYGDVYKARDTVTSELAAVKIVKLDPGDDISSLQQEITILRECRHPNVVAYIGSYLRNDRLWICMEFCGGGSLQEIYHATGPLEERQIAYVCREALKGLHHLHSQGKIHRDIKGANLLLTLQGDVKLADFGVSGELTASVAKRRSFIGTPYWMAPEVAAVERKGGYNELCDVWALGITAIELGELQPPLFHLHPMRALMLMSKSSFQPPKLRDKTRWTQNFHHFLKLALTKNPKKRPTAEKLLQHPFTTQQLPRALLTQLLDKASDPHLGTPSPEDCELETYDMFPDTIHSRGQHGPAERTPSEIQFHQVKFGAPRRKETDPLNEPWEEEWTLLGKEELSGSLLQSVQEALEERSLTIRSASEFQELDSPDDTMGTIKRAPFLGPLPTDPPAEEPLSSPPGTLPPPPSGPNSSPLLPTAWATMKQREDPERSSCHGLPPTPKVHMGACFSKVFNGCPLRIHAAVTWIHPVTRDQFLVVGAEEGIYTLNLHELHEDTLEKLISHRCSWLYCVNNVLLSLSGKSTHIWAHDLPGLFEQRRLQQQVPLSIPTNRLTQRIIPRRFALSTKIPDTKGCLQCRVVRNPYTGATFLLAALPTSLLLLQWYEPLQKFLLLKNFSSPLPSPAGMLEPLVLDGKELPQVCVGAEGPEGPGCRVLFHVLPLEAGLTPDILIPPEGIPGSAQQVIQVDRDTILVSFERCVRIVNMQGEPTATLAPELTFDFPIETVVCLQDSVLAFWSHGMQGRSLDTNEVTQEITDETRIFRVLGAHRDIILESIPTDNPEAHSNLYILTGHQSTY
inactive: entinostat 0.145 | citarinostat 0.116 | [6] -0.22 | entospletinib 0.128
active: [1] 0.827

MED29 (UniProt Q9NX70)
Sequence of UniProt Q9NX70 (Q9NX70 whole entry, looked up): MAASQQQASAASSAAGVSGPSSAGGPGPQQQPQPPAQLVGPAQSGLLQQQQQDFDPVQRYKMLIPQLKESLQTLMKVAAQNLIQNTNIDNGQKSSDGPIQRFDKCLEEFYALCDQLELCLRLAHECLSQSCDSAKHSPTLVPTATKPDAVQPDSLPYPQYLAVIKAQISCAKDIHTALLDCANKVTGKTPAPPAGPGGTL
inactive: [2] 0.05 | [5] 0.029 | silmitasertib 0.133

LRRCC1 (UniProt Q9C099)
inactive: [2] -0.041

MBLAC1 (UniProt A4D2B0)
Sequence of UniProt A4D2B0 (A4D2B0 whole entry, looked up): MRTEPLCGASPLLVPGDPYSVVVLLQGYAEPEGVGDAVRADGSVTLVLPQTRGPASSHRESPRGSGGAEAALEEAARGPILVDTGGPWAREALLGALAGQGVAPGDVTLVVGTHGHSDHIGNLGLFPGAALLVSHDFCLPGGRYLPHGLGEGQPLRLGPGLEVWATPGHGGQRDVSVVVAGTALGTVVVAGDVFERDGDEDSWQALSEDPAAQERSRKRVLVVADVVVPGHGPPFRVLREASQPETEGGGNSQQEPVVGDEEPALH
inactive: [2] -0.031 | [5] -0.179 | [3] 0.242 | vorinostat -0.021 | citarinostat 0.01 | silmitasertib -0.082 | [6] -0.067 | entospletinib 0.083

LEPROT (UniProt O15243)
inactive: [2] -0.161 | [5] -0.088 | vorinostat -0.142 | citarinostat 0.125 | silmitasertib 0.005 | [4] 0.261 | [6] -0.072 | entospletinib 0.029

KXD1 (UniProt Q9BQD3)
Sequence of UniProt Q9BQD3 (Q9BQD3 whole entry, looked up): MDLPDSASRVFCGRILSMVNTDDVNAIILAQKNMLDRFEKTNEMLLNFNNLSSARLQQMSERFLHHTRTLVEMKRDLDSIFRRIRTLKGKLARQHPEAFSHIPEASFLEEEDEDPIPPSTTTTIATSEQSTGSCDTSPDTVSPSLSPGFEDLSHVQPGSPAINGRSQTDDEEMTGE
inactive: [2] -0.091 | [5] -0.237 | [3] -0.021 | vorinostat -0.046 | citarinostat 0.042 | silmitasertib -0.113 | [4] 0.131 | [6] -0.055 | entospletinib 0.016

IKZF1 isoform 2 (UniProt Q13422)
Sequence of UniProt Q13422 (Q13422 whole entry, looked up): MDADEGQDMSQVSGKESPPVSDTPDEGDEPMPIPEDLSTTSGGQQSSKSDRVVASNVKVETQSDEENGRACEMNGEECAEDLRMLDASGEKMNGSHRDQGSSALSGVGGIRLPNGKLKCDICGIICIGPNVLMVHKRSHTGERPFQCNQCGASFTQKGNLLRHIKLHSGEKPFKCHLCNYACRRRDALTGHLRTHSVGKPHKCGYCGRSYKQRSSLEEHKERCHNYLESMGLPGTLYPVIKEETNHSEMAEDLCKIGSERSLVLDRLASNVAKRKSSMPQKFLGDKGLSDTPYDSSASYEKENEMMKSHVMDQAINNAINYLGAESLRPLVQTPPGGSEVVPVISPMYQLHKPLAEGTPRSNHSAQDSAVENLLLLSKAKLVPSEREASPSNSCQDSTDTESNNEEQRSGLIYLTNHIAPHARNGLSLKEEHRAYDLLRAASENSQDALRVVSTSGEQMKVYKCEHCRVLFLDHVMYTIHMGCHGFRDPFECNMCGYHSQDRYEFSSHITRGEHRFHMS
inactive: [1] 0.06 | [5] -0.109 | [3] 0.036 | entinostat -0.006 | silmitasertib 0.063

LAMP2 isoform 2 (UniProt P13473)
inactive: [2] -0.1 | [5] -0.321 | [3] -0.132 | vorinostat -0.113 | citarinostat 0.061 | silmitasertib 0.003 | [4] 0.027 | [6] -0.275 | entospletinib 0.033

MFSD12 isoform 3 (UniProt Q6NUT3)
inactive: [1] 0.073 | [2] -0.159 | entinostat -0.067 | vorinostat 0.11 | citarinostat 0.1 | [6] -0.162 | entospletinib -0.089

IKZF1 (UniProt R9R4D9)
inactive: vorinostat -0.181

MFSD8 (UniProt Q8NHS3)
inactive: [2] 0.02 | [5] -0.115 | [3] -0.076 | vorinostat -0.008 | citarinostat -0.003 | silmitasertib 0.069 | [4] -0.007 | [6] -0.129 | entospletinib 0.053

KMT5A (UniProt Q9NQR1)
Sequence of UniProt Q9NQR1 (Q9NQR1 whole entry, looked up): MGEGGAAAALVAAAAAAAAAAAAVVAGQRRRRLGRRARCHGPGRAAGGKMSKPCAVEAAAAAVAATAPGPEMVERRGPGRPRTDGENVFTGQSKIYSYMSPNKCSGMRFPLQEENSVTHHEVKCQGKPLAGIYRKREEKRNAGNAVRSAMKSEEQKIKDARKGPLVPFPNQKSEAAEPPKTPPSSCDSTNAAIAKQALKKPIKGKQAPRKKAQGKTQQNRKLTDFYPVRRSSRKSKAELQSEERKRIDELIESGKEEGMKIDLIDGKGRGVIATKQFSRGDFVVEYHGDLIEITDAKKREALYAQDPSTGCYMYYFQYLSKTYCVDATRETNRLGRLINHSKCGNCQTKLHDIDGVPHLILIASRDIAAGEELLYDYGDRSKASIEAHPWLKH
inactive: [1] 0.069 | entinostat -0.258 | vorinostat 0.096

ILF3 (UniProt Q12906)
inactive: [1] 0.013 | [5] 0.331 | entinostat 0.058 | citarinostat -0.134 | silmitasertib 0.181 | [4] 0.174 | [6] -0.218 | entospletinib -0.086

MCOLN3 (UniProt Q8TDD5)
Sequence of UniProt Q8TDD5 (Q8TDD5 whole entry, looked up): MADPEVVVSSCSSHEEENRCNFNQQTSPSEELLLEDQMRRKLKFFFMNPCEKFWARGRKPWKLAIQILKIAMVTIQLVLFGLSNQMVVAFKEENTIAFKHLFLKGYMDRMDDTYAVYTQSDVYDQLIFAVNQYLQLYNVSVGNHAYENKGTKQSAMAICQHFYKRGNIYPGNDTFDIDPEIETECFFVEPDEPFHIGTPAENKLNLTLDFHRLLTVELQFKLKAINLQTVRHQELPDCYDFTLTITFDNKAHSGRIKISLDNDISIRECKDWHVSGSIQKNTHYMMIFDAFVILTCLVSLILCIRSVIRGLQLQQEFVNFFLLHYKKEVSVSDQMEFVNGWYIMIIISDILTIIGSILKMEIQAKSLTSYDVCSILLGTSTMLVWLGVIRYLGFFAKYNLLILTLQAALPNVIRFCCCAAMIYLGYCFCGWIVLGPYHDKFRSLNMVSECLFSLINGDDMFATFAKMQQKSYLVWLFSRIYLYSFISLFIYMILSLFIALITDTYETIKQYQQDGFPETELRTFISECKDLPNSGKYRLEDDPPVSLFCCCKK
inactive: [5] -0.254 | vorinostat 0 | citarinostat 0.095 | silmitasertib 0.083 | [6] 0.159 | entospletinib -0.194

LOX (UniProt P28300)
inactive: [5] -0.086 | silmitasertib 0.187

KIF1B isoform 3 (UniProt O60333)
inactive: [5] -0.073 | [3] -0.389 | citarinostat 0.043 | silmitasertib -0.057 | [6] -0.55 | entospletinib 0.041

MAP2K5 (UniProt Q13163)
inactive: [2] -0.025

MGRN1 isoform 2 (UniProt O60291)
inactive: [2] 0.11 | vorinostat -0.024

KIZ (UniProt Q2M2Z5)
inactive: [2] -0.067 | vorinostat 0.137 | citarinostat -0.094 | [6] 0.045 | entospletinib -0.105

MAP4K4 isoform 6 (UniProt O95819)
inactive: [1] 0.332 | [5] 0.009 | [3] 0.228 | entinostat 0.237 | citarinostat 0.114 | silmitasertib -0.202 | [6] 0.143 | entospletinib -0.103

IPP (UniProt Q9Y573)
inactive: [2] 0.047

IGFBP6 (UniProt P24592)
inactive: [2] -0.079 | [3] -0.13

LSR (UniProt M0QZL9)
inactive: [1] -0.508 | [3] -0.095 | entinostat -0.406 | [4] -0.074

KCNK5 (UniProt O95279)
inactive: [1] -0.066 | [5] 0.16 | entinostat 0.031 | vorinostat -0.102 | citarinostat 0.198 | silmitasertib 0.093 | [4] 0.004 | [6] 0.005 | entospletinib 0.171

LRRFIP1 isoform 4 (UniProt Q32MZ4)
inactive: [2] 0.04 | vorinostat -0.062 | [4] -0.019

MAPK11 (UniProt Q15759)
inactive: vorinostat 0.033

LSR isoform 3 (UniProt Q86X29)
Sequence of UniProt Q86X29 (Q86X29 whole entry, looked up): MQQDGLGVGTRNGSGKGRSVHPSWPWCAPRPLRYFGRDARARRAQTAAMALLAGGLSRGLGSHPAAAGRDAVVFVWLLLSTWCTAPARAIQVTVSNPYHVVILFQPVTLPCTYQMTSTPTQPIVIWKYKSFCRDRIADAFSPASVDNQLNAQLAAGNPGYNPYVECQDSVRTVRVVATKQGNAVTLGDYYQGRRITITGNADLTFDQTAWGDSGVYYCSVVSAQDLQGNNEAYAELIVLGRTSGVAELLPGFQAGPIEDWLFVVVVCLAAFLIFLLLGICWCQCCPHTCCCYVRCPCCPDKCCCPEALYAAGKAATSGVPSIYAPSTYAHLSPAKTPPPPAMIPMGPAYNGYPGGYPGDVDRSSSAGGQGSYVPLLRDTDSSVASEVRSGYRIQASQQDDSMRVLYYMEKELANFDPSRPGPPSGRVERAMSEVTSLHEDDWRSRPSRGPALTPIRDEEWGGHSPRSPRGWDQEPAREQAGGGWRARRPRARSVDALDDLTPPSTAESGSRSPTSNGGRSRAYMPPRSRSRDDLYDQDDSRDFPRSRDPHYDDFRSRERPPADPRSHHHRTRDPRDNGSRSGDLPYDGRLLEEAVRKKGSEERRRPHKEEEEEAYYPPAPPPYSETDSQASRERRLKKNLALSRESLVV
inactive: [1] -0.531 | [5] -0.327 | entinostat -0.134 | silmitasertib 0.062

MARCHF3 (UniProt Q86UD3)
inactive: [1] 0.169 | entinostat -0.038 | citarinostat -0.133 | [4] -0.014 | [6] -0.26 | entospletinib 0.058

MCM10 (UniProt Q7L590)
inactive: [5] 0.002 | [3] -0.085 | entinostat 0.224 | vorinostat 0.021 | citarinostat 0.143 | silmitasertib -0.129 | [4] 0.134 | [6] 0.107 | entospletinib -0.04
active: [1] 0.522

MAPRE3 isoform 2 (UniProt Q9UPY8)
inactive: [2] -0.033

LIN52 (UniProt Q52LA3)
inactive: [5] 0.294 | silmitasertib -0.045

LRFN1 (UniProt Q9P244)
inactive: [1] -0.14 | [3] -0.166 | entinostat 0.133 | citarinostat -0.06 | [4] 0.036 | [6] 0.716 | entospletinib -0.031

LAPTM4B (UniProt Q86VI4)
inactive: [1] -0.109 | [5] 0.116 | entinostat -0.126 | vorinostat -0.064 | citarinostat 0.092 | silmitasertib 0.025 | [6] -0.178 | entospletinib 0.049

JAK3 (UniProt P52333)
inactive: [1] 0 | [5] -0.045 | [3] -0.102 | entinostat -0.019 | vorinostat -0.048 | silmitasertib -0.003 | [4] 0.002

ING5 (UniProt Q8WYH8)
inactive: [5] -0.042 | citarinostat 0.115 | silmitasertib -0.013 | [6] -0.008 | entospletinib -0.058

MAML1 (UniProt Q92585)
inactive: [1] 0.08 | [3] 0.088 | entinostat -0.104 | [4] 0.025

MAPK7 (UniProt Q13164)
inactive: [2] -0.25 | vorinostat -0.069 | [4] 0

From the supplement of paper PMC10849652
